Screening results: PubChem, National Center for Advancing Translational Sciences (NCATS)
A selection: hits, their analogues and other compounds. The true share with any hit is near 4%.
D1 antagonist = blocks dopamine activation of the human D1 receptor; P21728; HEK293 TREx D1 cells, calcium flux, dopamine EC80; active compounds read low; activity change, negative = inhibition, % at 10 µM; 360,000 tested, 3.2% active; AID 504652; in the data active means activity change below about -30%; further: on the % scale 0 is the no-effect control and ±100 the full control effect
Target sequence (P21728 whole entry, looked up): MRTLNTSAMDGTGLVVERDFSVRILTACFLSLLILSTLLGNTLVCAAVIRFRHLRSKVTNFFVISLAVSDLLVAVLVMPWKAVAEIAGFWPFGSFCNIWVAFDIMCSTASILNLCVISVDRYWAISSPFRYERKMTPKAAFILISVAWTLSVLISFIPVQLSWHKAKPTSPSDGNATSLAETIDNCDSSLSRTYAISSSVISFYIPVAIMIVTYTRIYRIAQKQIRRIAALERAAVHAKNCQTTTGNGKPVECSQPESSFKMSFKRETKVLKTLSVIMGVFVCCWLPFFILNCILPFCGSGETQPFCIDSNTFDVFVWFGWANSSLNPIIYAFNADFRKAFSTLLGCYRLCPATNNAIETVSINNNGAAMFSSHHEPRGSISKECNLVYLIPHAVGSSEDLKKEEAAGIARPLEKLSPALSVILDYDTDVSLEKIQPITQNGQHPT
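Calcium flux readout: force-coupled, inducible Hek293 Trex D1 line, cells induced overnight at 30 C with tetracycline, dye-loaded 30–90 min at RT. Antagonism scored against EC80 dopamine challenge given 180 s after compound.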
Glioma ERSR ind = induces the endoplasmic reticulum stress response in human glioma cells. U87-MG GRP78 promoter luciferase reporter, 16 h. Potency, µM, without a hit: at the top dose activation, actives largely listed as activators. 420,000 tested, 0.02% active; active means well fitted activation curve with a large enough effect; further: potency means the concentration at half of the fitted maximal effect; series mostly up to about 76 µM; % of control where 0% means no effect; nearly all actives have a fitted effect of over 35% in size
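ERSR induction read as luciferase luminescence (Bright-Glo, 10 min at room temperature) in stably transfected human U87-MG glioma cells exposed to compounds for 16 h, using GRP78 as sensor.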
D1 agonist = agonists of human D1 dopamine receptor | HEK293 T-REx D1 cells, calcium flux, agonist mode | activation, % at 2 µM | 360,000 tested, 1% active; further: 0% is about no effect
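Tetracycline-induced HEK293 TREx D1 cells, force-coupled to calcium signalling, were dye-loaded with a no-wash calcium kit. Compound was pin-added after a 10 s baseline. Fluorescence was read kinetically at 1 cycle/s for 180 s, with calcium rises flagged as agonism.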
TRHR agonist = activates the human TRH receptor | activation, % at 2 µM | P34981 | TRHR cells, calcium flux fluo-8, FDSS agonist mode | 360,000 tested, 0.18% active; further: 0% is about no effect
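Read-out: compound-evoked intracellular calcium rise in TRHR cells, fluo-8 dye, kinetic FDSS fluorescence at 1 s/cycle following a 10-cycle baseline. Cells cultured overnight before dye loading (30 min–1.5 h, RT).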
TRHR enhancer = allosteric enhancers of human TRH receptor. P34981. TRHR cells, fluo-8 calcium fluorescence, EC20 TRH enhancement. enhancement, % at 2 µM. 360,000 tested, 0.66% active; in the data active means enhancement above about 30%; further: 0% is about no effect
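Enhancer read-out: after compound pinning and an initial kinetic agonist-mode read, an EC20 of TRH (10 nM final) was injected and fluo-8 calcium signal (Ex 480/Em 530) followed at 1 s/cycle for 100 cycles in TRHR-expressing cells.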
D1 PAM = enhances dopamine response at the human D1 receptor; P21728; HEK293 TREx D1 cells, calcium flux, dopamine EC20 potentiation; potentiation, % at 10 µM; 360,000 tested, 0.036% active; AID 504651; in the data active means potentiation above about 30%; further: 0% is about no effect
Numbers without * were called inactive; · = no result given; ! = not confirmed by another sample. Unless noted, no stated cut-off is given here; in the data, active means activation above about 30%; inactive means the rest.

SMILES	D1 antagonist	Glioma ERSR ind	D1 agonist	TRHR agonist	TRHR enhancer	D1 PAM
CCN(C(=O)CCS(=O)(=O)c1cc2c(cc1C)NC(=O)CO2)c1cccc(C)c1	13.5	-2.0%	-1.1	-0.4	-2.3	-2.2
Cc1c(C(=O)OCCOc2ccccc2)[nH]c2c1C(=O)CC(c1ccccc1Cl)C2 (configuration not stated)	-0.7	-3.2%	10.0	1.6	1.6	-1.8
COCCNC(=O)c1ccc2c(c1)N(Cc1cc(C)ccc1C)C(=O)c1ccccc1S2=O (configuration not stated)	1.6	-2.7%	6.5	0.9	3.1	-2.7
COc1ccc(NS(=O)(=O)c2cc([N+](=O)[O-])ccc2N/N=C\c2c(C)[nH]c3ccccc23)cc1	3.5	-2.8%	17.7	11.6	-5.0	-3.5
COc1ccc(S(=O)(=O)N2CCC(C(=O)Nc3ccc(Oc4ccccc4)cc3)CC2)cc1OC	0.8	-0.9%	7.8	-0.1	32.3*	-1.6
COC(=O)c1[nH]c2ccc(Br)cc2c1NC(=O)CN1CCCCC1CCO (configuration not stated)	-40.6*	-1.9%	0.5	0.1	-4.7	-3.6
CCc1cccc(C)c1NC(=O)CCCN1C(=O)NC(C)(C)C1=O	30.9	-4.6%	9.3	0.8	0.4	5.8
Cc1onc(-c2c(F)cccc2Cl)c1C(=O)N1CCc2ccccc21	3.5	2.8%	1.1	0.1	13.5	4.8
CC1CN(c2ccc(NC(=O)c3ccco3)cc2C(=O)O)CC(C)O1 (configuration not stated)	-25.1	-2.9%	1.6	0.4	30.1*	-6.6
Cc1occc1C(=O)NNC(=O)C1CC1	5.1	3.8%	1.4	0.2	2.0	-1.6
CCOc1cc(C(=O)OCC(=O)c2cc(C)n(CC3CCCO3)c2C)ccc1OCC(=O)N1CCOCC1 (configuration not stated)	2.7	1.4%	4.6	2.4	38.0*	-1.4
COc1cccc(NC(=O)CN(C)C(=O)CCNC(=O)c2ccc(Br)cc2)c1	4.9	1.7%	1.8	0.0	2.3	-5.9
CCCCC(=Nc1ccccc1OC)C1=C(O)CC(c2ccccc2)CC1=O (configuration not stated)	0.6	-3.3%	1.3	0.1	-1.1	-2.8
CCOC(=O)C1CC2=C(CCCC2=O)NC1=O (configuration not stated)	·	0.9%	·	·	·	·
CC(C)OC(=O)CSc1nnc(-c2cccnc2)n1N	-30.6*	-2.8%	2.2	0.8	8.3	-5.4
O=C(Cn1ncc2c3ccccc3n(Cc3ccccc3F)c2c1=O)NCCCc1ccccc1	6.7	-2.4%	1.6	-0.1	1.3	2.1
COc1ccc(-c2nc3ccc(C)cn3c2Cc2cccc(Cl)c2)cc1OC	·	4.6%	·	·	·	·
CCN(CC)CCN1C(=O)C(=O)/C(=C(/O)c2c(C)[nH]c(C(=O)OC)c2C)C1c1ccco1 (configuration not stated)	1.3	-6.1%	1.0	0.3	30.1*	-2.2
Cc1cc(=O)[nH]c(SCC(=O)Nc2ccc3c(c2)OCCO3)n1	6.3	2.3%	0.9	0.3	32.3*	3.4
CCCc1cc(=O)oc2cc(Oc3ncccn3)ccc12	-2.2	-4.3%	4.4	0.1	-0.4	-4.7
O=C(COC(=O)c1ccc(CO)cc1)c1ccc(S(=O)(=O)N2CCCCC2)cc1	-31.6*	-2.7%	10.6	-0.2	-6.8	-6.2
CCc1cc2c(=O)c(-c3nc4ccccc4n3C)c(C(C)C)oc2c(CN2CCN(C)CC2)c1O	-3.2	-4.3%	-2.7	-0.3	1.3	-5.1
CCc1ccccc1Nc1cc(C(=O)NCCCN(C)C2CCCCC2)c2ccccc2n1	-22.6	-5.1%	34.5*	5.5	-5.9	2.1
Cc1ccc2oc(=O)cc(CN3CCN(C/C=C/c4ccccc4)CC3)c2c1	24.4	-10.1%	6.5	-0.3	-2.9	-2.2
CCc1ccc(-n2nc(C)c3c(C(=O)N4CCN(c5cccc(Cl)c5)CC4)cc(C)nc32)cc1	11.4	-1.8%	4.6	-0.9	-6.9	2.7
SMILES	D1 antagonist	Glioma ERSR ind	D1 agonist	TRHR agonist	TRHR enhancer	D1 PAM
Cc1cc(Nc2cccc([N+](=O)[O-])c2)n2c(nc3ccccc32)c1C#N	-34.8*	0.4%	26.1	2.4	-13.1	-7.3
COCCN(C(=O)COC(=O)c1nc(Cl)ccc1Cl)c1c(N)n(Cc2ccccc2)c(=O)[nH]c1=O	2.1	-4.6%	6.1	-1.2	0.2	-1.9
Cc1cc(N2CCN(C)CC2)ccc1NC(=O)c1ccc(-c2ccc(Cl)cc2)o1	-61.9*	-11.6%	16.2	0.2	1.0	-4.3
COc1ccc(S(=O)(=O)N2CCC(Oc3cccc(C(F)(F)F)c3)CC2)cc1OC	-36.1*	-1.3%	-0.3	-0.8	6.7	3.1
O=C(CN1C2=NCCCN2c2ccccc21)c1cccc(Br)c1	0.7	-3.5%	38.0*	-0.5	11.0	-7.5
COc1cccc(NC(=O)c2cc3cccc(OC)c3o/c2=N\O)c1	13.8	·	3.3	-1.2	0.3	1.4
NS(=O)(=O)c1ccc(NC(=O)COC(=O)C2(c3ccccc3F)CCCC2)cc1	-33.6*	-2.2%	1.0	-0.1	-3.7	-7.0
Cc1cc(N/C(=N/S(=O)(=O)c2cc(F)ccc2F)c2ccccc2)n(-c2ccccc2)n1	-35.9*	1.3%	7.4	0.7	-5.8	-5.9
O=C(Cn1cc(SCc2ccc(F)cc2)c2ccccc21)N1CCCCCC1	-25.4	0.2%	4.8	0.1	-8.0	-3.7
O=C(CSc1nccn1Cc1ccc(Cl)cc1)Nc1ccc2c(c1)OCCO2	-30.9*	-1.7%	1.2	-0.4	-1.8	1.1
Cc1cccc(N2CCN(c3nc4ccccc4c(=O)n3-c3ccc(Cl)cc3)CC2)c1C	10.5	-2.2%	0.0	0.5	-2.0	0.3
COc1cc(OC)c(CN2CCC(Cc3ccccc3)CC2)cc1Br	-42.8*	-5.2%	8.5	1.6	3.4	-8.7
Cc1ccc(C)c(NC(=O)CSc2nncn2C)c1	-33.4*	-4.0%	-3.1	0.4	-2.4	-5.3
CCOCC(=O)Nc1ccc(S(=O)(=O)NCC2CCCO2)cc1 (configuration not stated)	16.9	1.2%	4.2	-0.3	-1.3	0.5
COc1ccc(NC(=O)Cn2cc(S(=O)(=O)Cc3ccccc3)c3ccccc32)c(OC)c1	-32.1*	-1.0%	-0.1	-0.5	-0.2	-1.9
CCOc1nc(C)cc(C)c1S(=O)(=O)c1cccc(Cl)c1	-49.5*	0.9%	30.5*	0.0	21.9	-3.5
O=C(Nc1ccccc1F)c1ccc(Cn2nc(N3CCN(c4ccccc4)CC3)ccc2=O)o1	-3.2	-2.0%	1.2	-0.3	-1.7	-0.2
CNC(=O)CSc1ncnc2c1cnn2-c1ccccc1	-9.0	3.0%	3.1	-0.2	-2.8	-2.0
Cc1c(OC(C)C(=O)NC2CC(C)(C)NC(C)(C)C2)ccc2c3c(c(=O)oc12)CCC3 (configuration not stated)	-48.9*	-3.8%	2.2	0.7	-0.8	-5.2
COc1ccc(N=Cc2sc(O)c3ccccc23)cc1	-82.1*	1.8%	544.1*	-0.9	9.6	8.8
O=C(NCCCN1CCN(c2ccc(F)cc2)CC1)C1COc2ccccc2C1 (configuration not stated)	-6.2	-2.5%	10.7	0.4	-6.3	-5.0
